# About 79,000 compounds went through this panel and 15% of them were active in at least one assay; those are over-represented in the sample as a whole. Unmarked numbers belong to inactive results. The source made the active and inactive calls. Rule as the data show it: active = growth inhibition above about 70%; inactive = the rest.
# Columns and labels:
# [1] = NCI Yeast Anticancer Drug Screen. Data for the rad52 strain (AID 147);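 also: 0% = growth of vehicle-treated control cultures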; conditions: S. cerevisiae rad52 mutant growth inhibition, active compounds read high
# Method in brief: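 Here a repair-compromised yeast strain receives each compound; its growth is then quantified and normalised to vehicle-only controls.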
# [2] = NCI Yeast Anticancer Drug Screen. Data for the wt1 strain (AID 149);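 also: 0% = growth of vehicle-treated wt1 cultures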; conditions: S. cerevisiae wt1 strain (SPY 50644) growth inhibition, active compounds read high
# Method in brief: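 Vehicle-normalised growth inhibition; strain wt1; compound exposure.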
# [3] = NCI Yeast Anticancer Drug Screen. Data for the rad50EPP+ strain (AID 151);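 also: 0% = growth of vehicle-treated control cultures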; conditions: S. cerevisiae rad50 mutant strain, active compounds read high
# Method in brief: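 Read-out is yeast growth inhibition relative to vehicle; cells used were the rad50EPP+ strain.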
# [4] = NCI Yeast Anticancer Drug Screen. Data for the mgt1 strain (AID 153); conditions: S. cerevisiae mgt1 mutant growth inhibition, active compounds read high
# Method in brief: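 Measured: inhibition of mgt1 yeast growth by compound, normalized to vehicle-treated cultures.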
# [5] = NCI Yeast Anticancer Drug Screen. Data for the rad50 strain (AID 155);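 also: 0% = growth of vehicle-only cultures of the same strain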; conditions: S. cerevisiae rad50 strain growth inhibition, active compounds read high
# Method in brief: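 A DNA repair-deficient yeast mutant serves as the test organism; compound-induced growth inhibition is calculated against vehicle-treated cells.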
# [6] = NCI Yeast Anticancer Drug Screen. Data for the mec2-1 strain (AID 157); conditions: S. cerevisiae mec2-1 strain, active compounds read high
# Method in brief: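 Using mec2-1 yeast: add compound, measure growth, express inhibition versus vehicle-treated cultures.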
# [7] = NCI Yeast Anticancer Drug Screen. Data for the sgs1 mgt1 strain (AID 161);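 also: 0% = growth of cultures given vehicle only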; conditions: S. cerevisiae sgs1 mgt1 strain, active compounds read high
# Method in brief: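 This yeast growth screen uses a strain with defined DNA-repair lesions; compound-treated growth is compared with vehicle-treated growth.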
# [8] = NCI Yeast Anticancer Drug Screen. Data for the CLN2oe strain (AID 163);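 also: 0% = growth of vehicle-only control cultures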; conditions: S. cerevisiae CLN2oe strain, active compounds read high
# Method in brief: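 Whole-cell yeast growth assay. A strain engineered for altered cell-cycle control received compound, and inhibition relative to vehicle-treated cultures was recorded.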
# [9] = NCI Yeast Anticancer Drug Screen. Data for the cln2 rad14 strain (AID 165);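 also: 0% = growth equal to vehicle treated cultures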; conditions: S. cerevisiae cln2 rad14 strain, active compounds read high
# Method in brief: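 Yeast strain cln2 rad14, bearing defects in cell cycle control and DNA repair, serves as the test system; values reflect growth inhibition compared with vehicle.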
# [10] = NCI Yeast Anticancer Drug Screen. Data for the bub3 strain (AID 167); conditions: S. cerevisiae bub3 mutant strain, active compounds read high
# Method in brief: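 Inhibition values come from growth of compound-treated mutant yeast normalised to vehicle-treated controls.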
# [11] = NCI Yeast Anticancer Drug Screen. Data for the wt2 strain (AID 169);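 also: 0% = growth of vehicle-treated yeast cultures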; conditions: S. cerevisiae wt2 strain growth inhibition, active compounds read high
# Method in brief: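 Treated yeast vs. vehicle-treated yeast: growth inhibition determined.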
# [12] = NCI Yeast Anticancer Drug Screen. Data for the mlh1 strain (AID 171);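 also: 0% = growth of vehicle-treated control cultures of the same strain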; conditions: S. cerevisiae mlh1 strain growth inhibition, active compounds read high
# Method in brief: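 A yeast strain with a defined genetic lesion serves as the test organism. Cultures receive compound or vehicle, and growth is measured.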
# [13] = NCI Yeast Anticancer Drug Screen. Data for the sgs1 strain (AID 173);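 also: 0% = growth of vehicle-only control cultures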; conditions: S. cerevisiae sgs1 mutant, active compounds read high
# Method in brief: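 A genetically defined yeast mutant is incubated with the test compound, and its growth is compared to that of the same strain given vehicle.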
# [14] = NCI Yeast Anticancer Drug Screen. Data for the mlh1 rad18 strain (AID 175); conditions: S. cerevisiae mlh1 rad18 strain growth inhibition, active compounds read high
# Method in brief: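 Steps: expose repair-defective yeast to compound; measure growth; express inhibition against vehicle-treated controls.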
# [15] = NCI Yeast Anticancer Drug Screen. Data for the rad18 strain (AID 177); conditions: S. cerevisiae rad18 mutant growth inhibition, active compounds read high
# Method in brief: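 Measured value is growth inhibition of a yeast strain bearing a DNA repair alteration, referenced to vehicle-treated cells.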
# [16] = NCI Yeast Anticancer Drug Screen. Data for the rad14 strain (AID 159);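 also: 0% = growth of vehicle-treated control cultures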; conditions: S. cerevisiae rad14 strain growth inhibition, active compounds read high
# Method in brief: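 Vehicle-treated cultures served as the baseline for growth inhibition of a DNA repair-mutant yeast strain exposed to each compound.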
# [17] = at 5.0 µM (retest, dose inferred, filed as 0.5)
# [18] = at 50.0 µM (retest, dose inferred, filed as 5.0)
smiles,measurement,setting,value
NC(CS)C(=O)NCCNc1ccc(NCCNC(=O)C(N)CS)c2c1C(=O)c1c(O)ccc(O)c1C2=O (stereo not drawn),growth inhibition,[1]; at 1.2 µM,-10%
same,growth inhibition,[1]; at 3.7 µM,58%
same,growth inhibition,[1]; at 11.0 µM,73% (active)
same,growth inhibition,[1]; at 33.0 µM,80% (active)
same,growth inhibition,[1]; at 100.0 µM,48%
same,growth inhibition,[2]; at 1.2 µM,-42%
same,growth inhibition,[2]; at 3.7 µM,-25%
same,growth inhibition,[2]; at 11.0 µM,-67%
same,growth inhibition,[2]; at 33.0 µM,45%
same,growth inhibition,[2]; at 100.0 µM,68%
same,growth inhibition,[3]; at 1.2 µM,-4%
same,growth inhibition,[3]; at 3.7 µM,46%
same,growth inhibition,[3]; at 11.0 µM,67%
same,growth inhibition,[3]; at 33.0 µM,80% (active)
same,growth inhibition,[3]; at 100.0 µM,54%
same,growth inhibition,[4]; at 1.2 µM,7%
same,growth inhibition,[4]; at 3.7 µM,18%
same,growth inhibition,[4]; at 11.0 µM,23%
same,growth inhibition,[4]; at 33.0 µM,86% (active)
same,growth inhibition,[4]; at 100.0 µM,62%
same,growth inhibition,[5]; at 1.2 µM,33%
same,growth inhibition,[5]; at 3.7 µM,67%
same,growth inhibition,[5]; [17],75% (active)
same,growth inhibition,[5]; at 11.0 µM,81% (active)
same,growth inhibition,[5]; at 33.0 µM,85% (active)
same,growth inhibition,[5]; [18],88% (active)
same,growth inhibition,[5]; at 50.0 µM,79.2% (active)
same,growth inhibition,[5]; at 100.0 µM,62%
same,growth inhibition,[6]; at 1.2 µM,-42%
same,growth inhibition,[6]; at 3.7 µM,-26%
same,growth inhibition,[6]; [17],2%
same,growth inhibition,[6]; at 11.0 µM,-11%
same,growth inhibition,[6]; at 33.0 µM,86% (active)
same,growth inhibition,[6]; [18],89% (active)
same,growth inhibition,[6]; at 50.0 µM,76% (active)
same,growth inhibition,[6]; at 100.0 µM,65%
same,growth inhibition,[7]; [17],6%
same,growth inhibition,[7]; [18],-32%
same,growth inhibition,[7]; at 50.0 µM,78.7% (active)
same,growth inhibition,[8]; at 1.2 µM,-4%
same,growth inhibition,[8]; at 3.7 µM,4%
same,growth inhibition,[8]; at 11.0 µM,-10%
same,growth inhibition,[8]; at 33.0 µM,84% (active)
same,growth inhibition,[8]; at 100.0 µM,56%
same,growth inhibition,[9]; [17],20%
same,growth inhibition,[9]; [18],-57%
same,growth inhibition,[9]; at 50.0 µM,74.2% (active)
same,growth inhibition,[10]; at 1.2 µM,-29%
same,growth inhibition,[10]; at 3.7 µM,-21%
same,growth inhibition,[10]; [17],13%
same,growth inhibition,[10]; at 11.0 µM,-34%
same,growth inhibition,[10]; at 33.0 µM,81% (active)
same,growth inhibition,[10]; [18],-54%
same,growth inhibition,[10]; at 50.0 µM,68.2%
same,growth inhibition,[10]; at 100.0 µM,51%
same,growth inhibition,[11]; at 1.2 µM,-19%
same,growth inhibition,[11]; at 3.7 µM,-57%
same,growth inhibition,[11]; at 11.0 µM,-63%
same,growth inhibition,[11]; at 33.0 µM,81% (active)
same,growth inhibition,[11]; at 100.0 µM,64%
same,growth inhibition,[12]; at 1.2 µM,-34%
same,growth inhibition,[12]; at 3.7 µM,-35%
same,growth inhibition,[12]; at 11.0 µM,-33%
same,growth inhibition,[12]; at 33.0 µM,85% (active)
same,growth inhibition,[12]; at 100.0 µM,62%
same,growth inhibition,[13]; at 1.2 µM,-23%
same,growth inhibition,[13]; at 3.7 µM,-36%
same,growth inhibition,[13]; at 11.0 µM,-27%
same,growth inhibition,[13]; at 33.0 µM,84% (active)
same,growth inhibition,[13]; at 100.0 µM,63%
same,growth inhibition,[14]; [17],13%
same,growth inhibition,[14]; [18],80% (active)
same,growth inhibition,[14]; at 50.0 µM,72.5% (active)
same,growth inhibition,[15]; at 1.2 µM,3%
same,growth inhibition,[15]; at 3.7 µM,-10%
same,growth inhibition,[15]; at 11.0 µM,-8%
same,growth inhibition,[15]; at 33.0 µM,84% (active)
same,growth inhibition,[15]; at 100.0 µM,61%
Cn1c(-c2ccc(/C=N\N3CCN(/N=C/c4ccc(-c5c[n+]6ccsc6n5C)cc4)CC3)cc2)c[n+]2ccsc12,growth inhibition,[1]; at 1.2 µM,14%
same,growth inhibition,[1]; at 3.7 µM,19%
same,growth inhibition,[1]; at 11.0 µM,20%
same,growth inhibition,[1]; at 33.0 µM,16%
same,growth inhibition,[1]; at 100.0 µM,75% (active)
same,growth inhibition,[2]; at 1.2 µM,5%
same,growth inhibition,[2]; at 3.7 µM,18%
same,growth inhibition,[2]; at 11.0 µM,14%
same,growth inhibition,[2]; at 33.0 µM,17%
same,growth inhibition,[2]; at 100.0 µM,71% (active)
same,growth inhibition,[3]; at 1.2 µM,30%
same,growth inhibition,[3]; at 3.7 µM,51%
same,growth inhibition,[3]; at 11.0 µM,49%
same,growth inhibition,[3]; at 33.0 µM,59%
same,growth inhibition,[3]; at 100.0 µM,78% (active)
same,growth inhibition,[4]; at 1.2 µM,17%
same,growth inhibition,[4]; at 3.7 µM,27%
same,growth inhibition,[4]; at 11.0 µM,25%
same,growth inhibition,[4]; at 33.0 µM,25%
same,growth inhibition,[4]; at 100.0 µM,69%
same,growth inhibition,[5]; at 1.2 µM,21%
same,growth inhibition,[5]; at 3.7 µM,33%
same,growth inhibition,[5]; [17],12%
same,growth inhibition,[5]; at 11.0 µM,21%
same,growth inhibition,[5]; at 33.0 µM,11%
same,growth inhibition,[5]; [18],29%
same,growth inhibition,[5]; at 50.0 µM,18%
same,growth inhibition,[5]; at 100.0 µM,76% (active)
same,growth inhibition,[16]; at 1.2 µM,16%
same,growth inhibition,[16]; at 3.7 µM,10%
same,growth inhibition,[16]; at 11.0 µM,9%
same,growth inhibition,[16]; at 33.0 µM,14%
same,growth inhibition,[16]; at 100.0 µM,59%
same,growth inhibition,[7]; [17],18%
same,growth inhibition,[7]; [18],58%
same,growth inhibition,[7]; at 50.0 µM,25.1%
same,growth inhibition,[8]; at 1.2 µM,40%
same,growth inhibition,[8]; at 3.7 µM,48%
same,growth inhibition,[8]; at 11.0 µM,49%
same,growth inhibition,[8]; at 33.0 µM,52%
same,growth inhibition,[8]; at 100.0 µM,76% (active)
same,growth inhibition,[9]; [17],18%
same,growth inhibition,[9]; [18],18%
same,growth inhibition,[9]; at 50.0 µM,70.5% (active)
same,growth inhibition,[10]; at 1.2 µM,17%
same,growth inhibition,[10]; at 3.7 µM,26%
same,growth inhibition,[10]; [17],17%
same,growth inhibition,[10]; at 11.0 µM,25%
same,growth inhibition,[10]; at 33.0 µM,40%
same,growth inhibition,[10]; [18],35%
same,growth inhibition,[10]; at 50.0 µM,16.4%
same,growth inhibition,[10]; at 100.0 µM,78% (active)
same,growth inhibition,[11]; at 1.2 µM,-43%
same,growth inhibition,[11]; at 3.7 µM,-40%
same,growth inhibition,[11]; at 11.0 µM,-31%
same,growth inhibition,[11]; at 33.0 µM,0%
same,growth inhibition,[11]; at 100.0 µM,90% (active)
same,growth inhibition,[12]; at 1.2 µM,33%
same,growth inhibition,[12]; at 3.7 µM,32%
same,growth inhibition,[12]; at 11.0 µM,19%
same,growth inhibition,[12]; at 33.0 µM,47%
same,growth inhibition,[12]; at 100.0 µM,74% (active)
same,growth inhibition,[13]; at 1.2 µM,29%
same,growth inhibition,[13]; at 3.7 µM,32%
same,growth inhibition,[13]; at 11.0 µM,32%
same,growth inhibition,[13]; at 33.0 µM,46%
same,growth inhibition,[13]; at 100.0 µM,88% (active)
same,growth inhibition,[14]; [17],34%
same,growth inhibition,[14]; [18],73% (active)
same,growth inhibition,[14]; at 50.0 µM,-10.8%
